# BAZ2B block: inhibitors of human BAZ2B bromodomain; Q9UIF8; AlphaScreen BAZ2B-H3K14Ac peptide displacement; Potency, µM (top dose mostly 114 µM), actives largely listed as inhibitors; 360,000 tested, 4.4% active; AID 504333; note: nearly all actives have a fitted effect of over 60% in size
# Target sequence (Q9UIF8 whole entry, looked up): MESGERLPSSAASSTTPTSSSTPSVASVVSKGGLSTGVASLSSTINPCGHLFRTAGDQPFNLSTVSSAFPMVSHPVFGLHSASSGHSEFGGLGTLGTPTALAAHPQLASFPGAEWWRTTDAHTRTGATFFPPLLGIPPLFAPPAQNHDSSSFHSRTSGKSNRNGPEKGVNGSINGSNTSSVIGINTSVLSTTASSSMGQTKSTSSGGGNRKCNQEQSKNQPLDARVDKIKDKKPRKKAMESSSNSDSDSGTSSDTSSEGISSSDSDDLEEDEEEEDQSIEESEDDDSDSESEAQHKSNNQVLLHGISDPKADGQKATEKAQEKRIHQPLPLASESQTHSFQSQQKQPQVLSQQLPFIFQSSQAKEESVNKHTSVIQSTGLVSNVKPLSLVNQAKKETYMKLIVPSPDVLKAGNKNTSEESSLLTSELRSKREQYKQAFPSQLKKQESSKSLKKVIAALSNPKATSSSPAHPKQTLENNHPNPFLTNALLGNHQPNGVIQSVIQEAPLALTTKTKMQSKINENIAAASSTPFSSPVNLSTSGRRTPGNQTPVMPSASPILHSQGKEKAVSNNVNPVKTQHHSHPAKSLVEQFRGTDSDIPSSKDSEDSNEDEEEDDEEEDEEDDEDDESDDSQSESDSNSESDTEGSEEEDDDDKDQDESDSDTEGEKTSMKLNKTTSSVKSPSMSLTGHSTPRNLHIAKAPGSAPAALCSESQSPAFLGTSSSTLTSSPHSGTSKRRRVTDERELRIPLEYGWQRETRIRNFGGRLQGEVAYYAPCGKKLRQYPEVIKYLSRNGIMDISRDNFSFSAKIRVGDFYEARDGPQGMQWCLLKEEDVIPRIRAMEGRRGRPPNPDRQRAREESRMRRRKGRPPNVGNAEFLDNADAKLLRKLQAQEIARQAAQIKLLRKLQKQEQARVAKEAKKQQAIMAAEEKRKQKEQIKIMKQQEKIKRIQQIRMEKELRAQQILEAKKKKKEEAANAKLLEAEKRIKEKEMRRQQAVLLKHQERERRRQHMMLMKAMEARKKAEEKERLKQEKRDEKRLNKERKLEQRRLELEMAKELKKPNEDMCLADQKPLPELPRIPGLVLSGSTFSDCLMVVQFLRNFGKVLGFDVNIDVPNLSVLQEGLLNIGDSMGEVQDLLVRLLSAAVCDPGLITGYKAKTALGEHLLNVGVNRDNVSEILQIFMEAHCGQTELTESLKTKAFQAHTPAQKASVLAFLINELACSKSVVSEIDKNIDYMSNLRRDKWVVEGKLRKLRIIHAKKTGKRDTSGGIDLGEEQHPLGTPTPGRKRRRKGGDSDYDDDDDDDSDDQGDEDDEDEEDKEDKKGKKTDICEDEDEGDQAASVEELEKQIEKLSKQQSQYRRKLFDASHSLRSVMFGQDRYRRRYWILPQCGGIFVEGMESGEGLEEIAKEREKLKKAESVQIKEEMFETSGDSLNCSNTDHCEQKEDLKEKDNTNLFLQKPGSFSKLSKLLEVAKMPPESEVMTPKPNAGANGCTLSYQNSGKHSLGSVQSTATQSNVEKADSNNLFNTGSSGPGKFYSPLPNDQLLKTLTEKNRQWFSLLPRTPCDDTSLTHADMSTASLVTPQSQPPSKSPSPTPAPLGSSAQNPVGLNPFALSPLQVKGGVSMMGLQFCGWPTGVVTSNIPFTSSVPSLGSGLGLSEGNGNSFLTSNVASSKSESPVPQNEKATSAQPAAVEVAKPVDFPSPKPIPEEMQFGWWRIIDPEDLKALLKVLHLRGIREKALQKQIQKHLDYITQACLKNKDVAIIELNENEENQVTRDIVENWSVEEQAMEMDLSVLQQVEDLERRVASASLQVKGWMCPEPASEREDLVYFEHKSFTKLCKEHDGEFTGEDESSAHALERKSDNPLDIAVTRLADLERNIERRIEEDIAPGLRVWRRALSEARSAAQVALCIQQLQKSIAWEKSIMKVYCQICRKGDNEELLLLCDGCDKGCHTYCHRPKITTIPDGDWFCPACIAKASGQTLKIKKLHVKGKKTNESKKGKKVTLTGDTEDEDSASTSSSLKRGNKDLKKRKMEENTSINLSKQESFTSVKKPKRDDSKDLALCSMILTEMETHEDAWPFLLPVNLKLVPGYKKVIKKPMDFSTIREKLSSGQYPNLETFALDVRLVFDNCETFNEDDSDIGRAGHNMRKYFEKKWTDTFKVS
#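 Compounds, titrated to a top concentration of 110 uM, were incubated 30 min at room temperature with preformed BAZ2B/acetyl-K14 H3 peptide complex (50 nM each). Proximity signal was measured by AlphaScreen after 20 min with beads.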
# L3MBTL1 block: L3MBTL1 (human) inhibition; Q9Y468; AlphaScreen L3MBTL1–H3K9me1 peptide binding; Potency, µM (doses to about 57.1 µM), actives largely listed as inhibitors; 230,000 tested, 0.66% active; note: nearly all actives have a fitted effect of over 60% in size
#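 First, the protein-peptide complex forms for 30 min at room temperature (L3MBTL1 50 nM, biotinylated H3K9me1 peptide 75 nM). Next, compounds are pin-transferred and incubated 30 min. Finally, AlphaScreen beads are added and read after 30 min.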
# Sfp PPTase inh: blocks B. subtilis Sfp PPTase activity | Q9F4F7 | Potency, µM, most hits filed as inhibitors | 310,000 tested, 3.5% active | Biochemical Sfp PPTase activity, qHTS;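 note: the enzyme is Sfp with the accession as filed and its product quenches rhodamine fluorescence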
#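 With Hepes-Na pH 7.6 buffer containing 10 mM MgCl2, Sfp (15 nM) modified BHQ-2-YbbR (12.5 uM) using rhodamine-CoA (5 uM). Two reads 30 minutes apart at 525/598 nm yielded each well's rate.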
# JMJD2A Tudor inh: blocks the human JMJD2A Tudor domain | O75164 | AlphaScreen JMJD2A-Tudor / H3K4me3 peptide binding | Potency, µM (top dose mostly 114 µM), most hits filed as inhibitors | 390,000 tested, 4.4% active; note: nearly all actives have a fitted effect of over 50% in size
# G9a block: blocks human histone lysine methyltransferase G9a; Q96KQ7; G9a H3K9 monomethylation, AlphaScreen, 2 h; Potency, µM (highest dose often 102 µM), hits mostly inhibitors; 350,000 tested, 8.8% active; AID 504332; note: nearly all actives have a fitted effect of over 75% in size
#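 Compounds were preincubated with 20 nM G9a for 15 min, after which biotinylated H3K9 peptide (500 nM) and SAM (20 uM) started a 2 h room-temperature reaction. Monomethylated product was quantified by antibody-based AlphaScreen chemiluminescence.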
# HP1b chromo inh: blocks HP1-beta chromodomain binding to methylated histone tails. P83916. AlphaScreen HP1-beta / biotin-H3K9me3 peptide binding. Potency, µM (titrated, usually from 114 µM), hits mostly inhibitors. 390,000 tested, 0.56% active. AID 540317; note: nearly all actives have a fitted effect of over 70% in size
#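 HP1-beta protein (50 nM final) preincubated 30 min at room temperature with biotinylated H3(1-18)K9me3 peptide (50 nM) in PBS pH 7.4, 0.01% Tween-20, then compound added for 30 min. AlphaScreen streptavidin donor/nickel chelate acceptor beads (10 ug/mL final), 30 min dark, luminescence read.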
# Numbers stand for hits; . = inactive; ? = inconclusive; / = no result shown; [ ] = remark or other dose. This is a sample that favours compounds with a hit; in the whole collection about 12% have one here. Calls come from the whole dose curve; as a rule, active = well fitted curve in the direction sought with a large enough effect; inconclusive = small, poorly fitted or top-dose-only effect, or another doubt; inactive = no such curve, though single readings can be large; an effect the other way counts as inactive or inconclusive.
SMILES,BAZ2B block,L3MBTL1 block,Sfp PPTase inh,JMJD2A Tudor inh,G9a block,HP1b chromo inh
Cc1ccc2c(c1)c(-c1csc(N)n1)c(C)n2C,?,/,.,?,45µM,?
Cc1cccnc1NC(=S)NC(=O)/C=C/c1ccccc1,79µM,.,.,.,?,.
O=C(CSc1nccn1Cc1ccc(Cl)cc1)Nc1ccc2c(c1)OCCO2,?,/,/,50µM,?,.
Cc1ccc2[nH]c(C)c(CCNC(=O)c3c(N)no[n+]3[O-])c2c1,?,/,.,50µM,?,71µM
Cc1ccc(CC(=O)Nc2ccccc2N2CCOCC2)cc1C,.,/,.,.,?,.
COc1ccccc1OCCCCN1CCCCC1,.,.,.,.,.,.
CCNc1ccc(C(=O)OCC(=O)N(Cc2ccccc2)C(C)(C)C)cc1[N+](=O)[O-],.,.,.,.,89µM,.
CC(=O)c1cc(-c2ccccc2)n(CC(=O)N2CCN(C3CCCC3)CC2)c1C,50.1µM,.,.,.[11.4 µM],.[12.7 µM],.
COc1cc2c(cc1OC)/C(=C/C(=O)c1ccc(F)cc1)NCC2,50.1µM,/,.,?,79.4µM,.
COC(=O)C/C=C\[C@@H](C)[C@@H](/C=N\OC[C@@H](O)[C@H]1O[C@H]2OC(C)(C)O[C@H]2[C@@H]1O)NS(=O)(=O)c1ccc(C)cc1,/,/,.,/,/,/
COC(=O)c1ccc(C(=O)NC(=S)Nc2ccc3nc(SC)sc3c2)cc1,.,.,.,.,.,.
COc1ccc(CNC(=S)Nc2ccc(S(N)(=O)=O)cc2)cc1,.,.,50µM,.,.[12.7 µM],.
COC(=O)c1c(C)[nH]c(O)c1C=Nc1ccc(C(C)C)cc1,35µM,.,.,45µM,?,?
CC(=O)Nc1c(O)nc(SCC(=O)Nc2nnc(SCc3ccccc3)s2)[nH]c1=O,?,/,35.5µM,?,20µM,.
Cc1ccc2nc(C)c3c(c2c1)OC(C(C)(Cl)Br)C3 (stereo not given),.,/,20µM,.,.[12.7 µM],.
N#Cc1c(C#N)c(-c2ccccc2)n(-c2ccc(C(=O)O)cc2)c1N,?,.,.,.,56µM,.
COc1ccc(N2C(=O)/C(=C\c3ccco3)N=C2SCC(=O)N(C(C)C)C(C)C)cc1Cl,?,.,56µM,.,.,.
COC(=O)c1cccc(NC(=O)CCN2C(=O)C3CC=CCC3C2=O)c1 (stereo not given),.,.,/,.,.,.
CC(=O)Nc1ccn(C2OC(C(COC(C)=O)NC(=O)C(COCc3ccccc3)NC(=O)OC(C)(C)C)C(OC(C)=O)C2OC(C)=O)c(=O)n1 (stereo not given),/,/,.,.,/,.
O=C(NCc1ccccc1)C12CC3CC(CC(C3)C1)C2,?,/,.,.,32µM,.
Cn1cccc1/C=N/NC(=O)Cc1cccc2ccccc12,14.1µM,/,.,?,?,.
COC(=O)C1C(O)=C(C(C)=Nc2cccc3ccccc23)C(=O)CC1(C)C (stereo not given),.,.,.,79.4µM,.,.
COc1ccc(CCNc2nc3ccccc3n3cnnc23)cc1OC,.,.,.,.,.,.
COc1ccc(S(=O)(=O)N2CCOCC2)cc1NC(=O)COC(=O)CC1CC2CCC1C2 (stereo not given),/,.,/,.,/,.
COC(=O)C1CCN(C(=O)C2CCC(=O)N(CCCc3ccccc3)C2)CC1 (stereo not given),.,/,.,.,.,.
SMILES,BAZ2B block,L3MBTL1 block,Sfp PPTase inh,JMJD2A Tudor inh,G9a block,HP1b chromo inh
COc1cccc(C=Nc2cc(C)on2)c1O,.,/,.,.,?,.
O=C(NC(=S)NC1CCCCC1)c1ccccc1[N+](=O)[O-],?,/,.,?,.[12.7 µM],.
Cc1nnc(NC(=O)c2c(-c3ccccc3)noc2C)s1,.,.,.,.,.[0.0925 µM],.
Cc1ccc(C)c(NC(=S)NCc2ccccc2)c1,.,.,.,.,.,.
O=C(N/N=C/c1ccccc1F)C(=O)N1CCCCCC1,.,/,.,.,.,.
CC(c1ccccc1)C1CC(=O)N(c2ccccc2)C1=O (stereo not given),.,.,.,.,/,.
O=C(NCc1ccncc1)C(=O)NCC1OCCCN1S(=O)(=O)c1ccccc1 (stereo not given),.,.,.,.,.,.
COc1ccc(C(=O)N/C(=C\c2ccco2)C(=O)NCCN2CCOCC2)cc1,.,/,.,.,.,.
CCOC(=O)c1c(-c2ccc(F)cc2)csc1NC(=O)C1CC=CCC1C(=O)O (stereo not given),.,?,40µM,.,16µM,?
Cc1ccc(-c2nn(C)c(=O)c3ccccc23)cc1S(=O)(=O)NCCN1CCOCC1,.,.,.,.,.[12.7 µM],.
CCCCn1c(N)c(N(CCOC)C(=O)c2ccc(-n3c(C)ccc3C)cc2)c(=O)[nH]c1=O,.,.,/,.,45µM,.
O=C(NCCCc1ccccc1)c1cccc(NC(=O)C2CC2)c1,/,/,/,.,/,.
O=C(/C=C/c1ccc(Br)cc1)c1ccc(NC2=NCCCS2)cc1,?,.,40µM,?,?,.
O=C(NCCCn1ccnc1)C(=O)NCC1OCCCN1S(=O)(=O)c1ccccc1 (stereo not given),14µM,?,.,.,.,.
O=C(COC(=O)c1cc(Br)ccc1O)NNC(=O)c1ccc(Cl)cc1,.,.,/,.,45µM,.
COc1ccc(CCc2cc(OC)cc(=O)o2)cc1,.,/,.,.,.[12.7 µM],.
CC(C)c1ccccc1-n1c(-c2cccnc2)n[nH]c1=S,.,.,.,10µM,.[12.7 µM],.
COc1ccc(C2CC(c3cccs3)=NN2C(=S)Nc2ccccc2)cc1OC (stereo not given),.,.,.,?,.,.
Cc1ccc(N(C)S(=O)(=O)c2ccc3c(c2)CCC(=O)N3)cc1C,/,/,/,.,/,/
O=C1NCCN/C1=C\C(=O)c1ccc(Br)cc1,.,.,.,.,50µM,.
Cc1cccc(NC2SC(=O)NC2=O)c1 (stereo not given),?,.,.,?,50.1µM,.
COc1ccc(Br)cc1CN1CCN(C(=O)c2ccc(OC)c(OC)c2)CC1,50.1µM,.,.,14.1µM,15.8µM,?

# Compound activity from PubChem.
